Laboratory results as given in article PMC5540273 (PLoS ONE, 2017).

Test system: EPHB2
Details: concentration: 1 μM,replicates: in singlicate; n = 1
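Also: KINOMEscan kinase panel screen.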

Row | Compound | %Inh
1 | CNC(=O)c1ccccc1Nc1nc(Nc2cccc(CS(C)(=O)=O)c2)ncc1C.O=CO [GSK1520489] | 88%
2 | O=C(Nc1n[nH]c2cc(-c3ccco3)ccc12)C1CC1 [SB-737447] | 0%
3 | CSc1nccc(-c2c(-c3ccc(F)cc3)ncn2CCCN2CCOCC2)n1.Cl [SB-217146] | 0%
4 | COc1cccc(CNC(=O)NC2CCN(c3ccnc(Nc4cc(OC)c(OC)c(OC)c4)n3)C2)c1 (stereo not shown) [GSK1379765] | 0%
5 | Cn1cc(-c2cccc3c(N)c(C(N)=O)nnc23)cn1 | 12%
6 | Cc1ccc(Nc2ccnc(Nc3ccc4c(c3)CS(=O)(=O)C4)n2)cc1O.Cl [GW579362] | 25%
7 | CC(C(=O)NC1CCN(c2ccnc(Nc3ccc(F)cc3)n2)C1)c1ccc(Cl)cc1 (stereo not shown) [GSK1379713] | 0%
8 | COc1cc2c(Nc3ccc(NC(=O)c4ccccc4)cc3)ncnc2cc1OCCCN1CCOCC1 [GSK301329] | 0%
9 | N#Cc1cccc(C(=O)NC2CCN(c3ccnc(Nc4ccc(F)cc4)n3)C2)c1 (stereo not shown) [GSK1379708] | 0%
10 | CN1CCN(CCCNc2nccc(-c3c(-c4ccc(F)cc4)nn4cc(C(N)=O)ccc34)n2)CC1 [GW622475] | 26%
11 | O=C(Nc1cccc(C(F)(F)F)c1)c1cccc(Oc2ccc3nccn3n2)c1 | 9%
12 | COC(=O)Nc1nc2cc(Oc3ccc(NC(=O)Nc4cc(C(F)(F)F)ccc4Cl)cc3)ccc2[nH]1.Cl [GW697465] | 60%
13 | Cn1ccc2ncnc(Oc3ccc(NC(=O)Nc4ccnc(C(F)(F)F)c4)c(Cl)c3)c21 | 28%
14 | Cc1cccc2c(-c3ccncc3)c(-c3ccc(F)cc3)nn12.Cl [GW461487] | 94.5%
15 | COc1cccc(C2=C(Nc3cccc(Cl)c3)C(=O)NC2=O)c1 [SB-341556] | 0%
16 | OCCn1cc(-c2cnc3nnn(Cc4ccc5ncccc5c4)c3n2)cn1 | 0%
17 | CC(=O)c1c(-c2ccncc2)[nH]c(-c2ccncc2)c1C [GW493036] | 0%
18 | Cn1ccc2ncnc(Oc3ccc(NC(=O)Nc4cncc(C(F)(F)F)c4)c(Cl)c3)c21 | 82%
19 | O=c1[nH]cc(-c2ccc(O)cc2)c2sc(-c3ccncc3)cc12 [GSK1033723] | 26%

Row | Compound | %Inh
20 | COC(=O)c1cccc(NC(=O)NC2CCN(c3ccnc(NCc4ccc(F)cc4)n3)CC2)c1 [GSK1379860] | 0%
21 | Cn1ccc2ncnc(Oc3ccc(NC(=O)Nc4cccc(C(F)(F)F)c4)c(F)c3)c21 | 90.6%
22 | Cl.c1ccc(Oc2ccc(Nc3ccnc4cc(-c5ccc(CN6CCNCC6)o5)ccc34)cc2)nc1 [GW567142] | 0%
23 | CS(=O)(=O)c1cccc(CNc2nc(Nc3ccc4c(c3)[C@@H]3C[C@@H]4CNC3=O)ncc2C(F)(F)F)c1 | 19%
24 | C[C@@H](Oc1cc(-n2cnc3ccc(-c4ccncc4)cc32)sc1C(N)=O)c1ccccc1Cl [GSK483724] | 0%
25 | CCOC(=O)N1CCC(n2cnc(-c3ccc(F)cc3)c2-c2ccnc(N)n2)CC1 [SB-219952] | 7%
26 | Cn1ccc2ncnc(Oc3ccc(NC(=O)Nc4cc(C(C)(C)C)on4)c(Cl)c3)c21 | 78%
27 | Cc1n[nH]c2cc(Nc3ccnc(Nc4cccc(CN5CCOCC5)c4)n3)ccc12 [GW682569] | 13%
28 | NC(=O)c1ccc(-c2cc3ncnc(SCC(=O)O)c3s2)cc1 | 0%
29 | Cc1ccc(CC(=O)N2CCc3cc(-c4cn(C)c5ncnc(N)c45)ccc32)cc1 [GSK2634758] | 0%
30 | COc1ccc(Nc2nccc(N3CCC(NC(=O)c4cccc(C#N)c4)C3)n2)cc1 (stereo not shown) [GSK1379730] | 0%
31 | Cn1ccc2ncnc(Oc3ccc(NC(=O)Nc4cccc(C(F)(F)F)c4)c(Cl)c3)c21 | 92.9%
32 | O=C(Nc1ccccc1)c1cccc(Oc2ccc3nccn3n2)c1 | 8%
33 | Cn1ccc2ncnc(Oc3ccc(NC(=O)Nc4cnn(C(C)(C)C)c4)c(Cl)c3)c21 | 50%
34 | CCn1c(-c2nonc2N)nc2cncc(CNC3CCNCC3)c21.Cl [SB-747651] | 0%
35 | COc1cc2nccc(Nc3ccc(Oc4ccccc4)cc3)c2cc1OC.Cl [GI261656] | 0%
36 | Cl.Cl.NC[C@H](CC1CCCCC1)NC(=O)c1ccc(-c2ccnc3[nH]ccc23)s1 [GSK1581428] | 0%
37 | Cc1cccc(-c2nc(Nc3ccncc3)c3sccc3n2)n1 [GW869641] | 6%
